# From PubChem
# This is a sample that favours compounds with a hit; in the whole collection about 1% have one here.
# LANA DNA inh = inhibitors of KSHV C-LANA binding to DNA, primary screen, biochemical, fluorescence polarization, FAM-LBS DNA, MBP-C-LANA, single point. actives 0.078% (n = 340,000). Kaposi's sarcoma herpesvirus LANA C-terminal domain (residues 932-1162) DNA binding. AID 504423, 2011. inhibition, % at 9 µM;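 active means highest replicate inhibition at or above 60% at 9 µM, even if other replicates fall short; inactive means all replicates below 60% inhibition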
# cardiac RTF act = cardiac RTF calcium sensitivity activators, primary screen, biochemical, IANBD-TnC fluorescence, EC20 calcium; AID 493008, 2010; Troponin I, cardiac muscle (Homo sapiens) + Troponin T, cardiac muscle (Homo sapiens) + …; activation, % at 7.2 µM; actives 0.24% (n = 340,000); IANBD-labeled TnC RTF fluorescence at EC20 calcium; 0% EC20 calcium, 100% full calcium;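 active means activation above the mean over all tested compounds plus 3 SD, cut at about 30% in these data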;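 further: rise in fluorescence read as greater calcium sensitivity of cardiac thin filaments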
# Cardiac RTF inh = cardiac RTF calcium sensitivity inhibitors, primary screen, biochemical, IANBD-TnC fluorescence, EC70 calcium; IANBD-labeled cardiac RTF, Ca2+ fluorescence; inhibition, % at 7.15 µM; AID 493244, 2011; actives 0.12% (n = 340,000);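 active means inhibition above the mean inhibition of all tested compounds plus 3 SD, cut at about 17% in these data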;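 further: assay run at fixed EC70 calcium of 1.6 mM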
# Keap1-Nrf2 PPI = Keap1-Nrf2 protein-protein interaction inhibitors, primary screen, biochemical, fluorescence polarization, single point. Kelch-like ECH-associated protein 1 (Homo sapiens), Q14145. Keap1 Kelch-Nrf2 peptide fluorescence polarization, 1536-well. inhibition, % at 9.4 µM. actives 0.15% (n = 340,000). AID 504523, 2011; in the data active means inhibition above about 12%;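 further: human Keap1 Kelch domain with fluorescein labeled Nrf2 9mer peptide probe; higher means more block of Keap1 binding to Nrf2 peptide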
# Target sequence (Q14145 whole entry, looked up, the tested form may be a part): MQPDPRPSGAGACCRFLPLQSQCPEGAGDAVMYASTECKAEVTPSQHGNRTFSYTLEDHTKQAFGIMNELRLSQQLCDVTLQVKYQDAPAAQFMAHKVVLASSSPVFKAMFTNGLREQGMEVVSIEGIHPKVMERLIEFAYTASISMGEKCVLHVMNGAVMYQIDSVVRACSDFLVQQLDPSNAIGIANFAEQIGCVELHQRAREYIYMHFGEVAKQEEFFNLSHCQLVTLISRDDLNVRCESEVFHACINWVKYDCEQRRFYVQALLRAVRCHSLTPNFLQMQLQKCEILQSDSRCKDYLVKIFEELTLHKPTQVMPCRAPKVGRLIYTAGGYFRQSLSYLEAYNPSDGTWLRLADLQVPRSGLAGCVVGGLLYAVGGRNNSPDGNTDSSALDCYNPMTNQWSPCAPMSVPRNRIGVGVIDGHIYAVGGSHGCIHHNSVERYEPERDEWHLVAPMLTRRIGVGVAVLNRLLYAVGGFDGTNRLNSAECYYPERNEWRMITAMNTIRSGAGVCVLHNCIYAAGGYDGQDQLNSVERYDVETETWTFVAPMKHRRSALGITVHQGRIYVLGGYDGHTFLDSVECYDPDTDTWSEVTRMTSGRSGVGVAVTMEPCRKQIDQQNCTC
# LANA-H2B inh = blockers of LANA interaction with H2A/H2B – biochemical, FP readout, HTS, primary screen. cell-free LANA-H2A/H2B peptide, fluorescence polarization. inhibition, % (test concentration not listed). actives 0.6% (n = 320,000); in the data active means inhibition mostly above about 10%, no sharp cut-off; inactive means mostly below about 6.7%
# Numbers stand for hits; - = inactive; . = not tested or not shown; + = active, no number.
SMILES,LANA DNA inh,cardiac RTF act,Cardiac RTF inh,Keap1-Nrf2 PPI,LANA-H2B inh
CCCC[C@@H]1C=C(C(=O)O)[C@H](c2ccc(Cl)cc2)N1S(=O)(=O)c1ccc(C)cc1,-,-,-,-,84
O=C(COC(=O)/C=C/c1cccc(Cl)c1)Nc1ccc(N2CCOCC2)cc1,-,-,-,-,-
CCN(CC)c1ccc(/C=c2\sc3nnc(-c4ccccc4Cl)n3c2=O)cc1,-,47,-,-,-
Cc1cc(C2C(C#N)=C(N)SC(N)=C2C#N)c(C)s1,-,41,-,-,-
COc1ccc(C)cc1Nc1n[n+](-c2ccccc2)c(-c2ccc(NC(C)=O)cc2)s1,-,-,-,-,-
CCc1noc(C)c1C(=O)NNC(=O)c1ccccc1,-,-,-,-,97
CCn1c(/C=C/c2cccc([N+](=O)[O-])c2)nc2ccccc2c1=O,-,-,-,-,-
C=CCn1c(C)cc(C)c(C#N)c1=O,-,-,-,-,-
Nc1cccc2c1C(=O)N(C(=O)c1cccc(S(=O)(=O)N3CCCC3)c1)C2=O,-,-,-,-,-
COC(=O)C1=C(C)N(CCc2cc(OC)c(OC)c(OC)c2)C(=O)N[C@H]1c1ccc(Br)cc1,.,.,.,.,-
CCOC(=O)c1c(C)[nH]c(C)c1S(=O)(=O)N1CCN(c2ccc([N+](=O)[O-])cc2)CC1,-,-,-,-,-
O=S(=O)(NC1CCCCCC1)c1cccc2cccnc12,-,-,-,-,182
Cn1c(=O)[nH]c(=O)c2c1nc(N1CCNCC1)n2Cc1cccc2ccccc12,-,-,-,-,18
Cc1nc(NC(=O)c2ccccc2)sc1C1(C)CC(c2c(Cl)cccc2Cl)=NO1 (stereo not given),-,-,-,-,.
O=C(CSC(=S)N1CCCC1)NCC(=O)Nc1ccccc1Br,-,-,-,-,-
Cc1nn(S(=O)(=O)c2ccc(Cl)cc2)c(C)c1Sc1ccc([N+](=O)[O-])cc1,-,-,-,-,12
O=C(COC(=O)/C=C/c1cccc(Cl)c1)NC1CCCC1,-,-,-,-,-
O=C(NNC(=O)C1CCN(c2ncccn2)CC1)c1ccc(F)cc1,-,-,-,-,-
S=c1nc(-c2sccc2OCc2ccc(Cl)cc2Cl)[nH][nH]1,-,-,-,-,-
COc1cccc2c1C(=N)c1c(O)c3c(c(O)c1C2=O)CC(O)(C(C)=O)CC3OC1CC(N)C(O)C(C)O1 (stereo not given),-,-,-,-,.
O=C(CN1CCN(c2cccc(Cl)c2)CC1)NC1CCCc2ccccc21 (stereo not given),-,-,-,-,20
Cc1ccccc1N1C(=O)C2ON(c3ccccc3)C(c3ccco3)C2C1=O (stereo not given),-,-,-,-,-
COc1ccc(OC)c(NC(=O)c2cc(-c3cc(Cl)ccc3O)n[nH]2)c1,-,-,-,-,-
O=C(Cc1cccs1)N1CCN(S(=O)(=O)c2cc(Cl)ccc2Cl)CC1,-,51,-,-,-
COc1cc2c3nnc(-c4ccc(F)cc4)c-3cn(Cc3cccc(F)c3)c2cc1OC,-,49,-,-,-
SMILES,LANA DNA inh,cardiac RTF act,Cardiac RTF inh,Keap1-Nrf2 PPI,LANA-H2B inh
COc1ccc(NC2CCCN(C(=O)CCN3CCCC3=O)C2)cc1 (stereo not given),-,-,-,-,-
Cc1ccc(S(=O)(=O)n2nccc2-c2c(-c3ccc(Cl)cc3)noc2C)cc1,-,.,.,-,17
O=[N+]([O-])c1ccc2c(c1)C(=NO)c1cc(Cl)c(Cl)cc1-2,-,-,-,-,.
N#C/C(=C\c1ccc(N2CCOCC2)o1)C(=O)NCC1CCCO1 (stereo not given),-,53,-,-,-
N#C/C(=C\c1ccc(N2CCOCC2)o1)C(=O)NC1CCCCC1,-,45,-,-,-
CCN(CC(=O)Nc1ccc(NC(C)=O)cc1)C(=O)c1ccc2c(c1)OCO2,-,-,-,-,22
O=C(CCCN1C(=O)c2cccc3cccc(c23)C1=O)N1CCN(c2ccccc2O)CC1,-,-,-,-,-
CCOC(=O)C1C(=O)NC(SC)=C(C#N)C1c1ccccc1F (stereo not given),-,-,-,-,-
COc1ccc(C2/C=C\CN(CC(C)C)CC(=O)N2Cc2cccc(F)c2)cc1 (stereo not given),-,-,-,-,.
COC(=O)c1cc2c(=O)c3ccccc3oc2nc1/C=C/N(C)C,-,47.9,-,-,-
O=C(NCC1CCN(S(=O)(=O)c2ccccc2)CC1)Nc1ccc(F)cc1F,-,-,-,-,-
NS(=O)(=O)c1cccc(NC(=O)C(Cc2ccccc2)NC(=O)c2ccccc2)c1 (stereo not given),-,-,-,-,-
COC(=O)C1CCN(C(=O)c2ccc(SC)cc2OC)CC1,-,-,-,-,12.4
CC(C)c1nc(SCC(=O)N2CCCCCC2)c2c(=O)n(C)c(=O)n(C)c2n1,-,-,-,-,53
COc1cccc(/C=C/C(=O)N(C)CC(=O)Nc2ccc(Cl)c(C(F)(F)F)c2)c1,-,-,-,-,-
CCCC(=O)NCCc1nc2ccccc2n1C,-,-,-,-,-
Cc1ccc(/C=C2\CCC3=C2OC(N)=C(C#N)C3c2ccc(C)cc2)cc1 (stereo not given),-,84,-,-,-
CCN(CC)Cc1c(O)ccc2c1O/C(=C\C=C\c1ccccc1)C2=O,-,112.8,-,-,-
Cc1ccc(S(=O)(=O)/C(C#N)=C/c2c[nH]c3ccccc23)cc1,-,-,-,-,17
O=C(O)c1ccccc1C(=O)N1CCN(c2ccccc2)CC1,-,-,-,-,-
O=C(N=C1SC2CS(=O)(=O)CC2N1c1ccc(F)cc1)C1CC1 (stereo not given),-,-,-,-,16
CCN(CC(=O)Nc1ccc(NC(C)=O)cc1)C(=O)C1CCCC1,-,-,-,-,103
CCNC(=S)SCCOc1ccc(C)cc1,-,-,-,-,-
Cc1c(/C(O)=C2\C(=O)C(=O)N(CCCN(C)C)C2c2ccco2)cnn1-c1ccccc1 (stereo not given),-,-,-,-,.
CN(C)CCCOc1ccc(Cl)cc1Br,-,-,-,-,-
SMILES,LANA DNA inh,cardiac RTF act,Cardiac RTF inh,Keap1-Nrf2 PPI,LANA-H2B inh
Cc1cc(C)cc(N(C(=O)c2cccs2)C2C=CS(=O)(=O)C2)c1 (stereo not given),-,-,-,-,-
COc1ccc(-c2cc(C(=O)N(C)Cc3ccc(F)cc3)c3ccccc3n2)cc1OC,-,-,-,-,-
COc1ccc(S(=O)(=O)N2CCCCC2)cc1NC(=O)Cc1cccs1,-,-,-,-,-
CCN1CCN(c2nc(N)c([N+](=O)[O-])c(Nc3ccc(C)cc3)n2)CC1,-,-,-,-,19
N#CCCn1cnc2c(=S)nc[nH]c21,-,-,-,-,9.9
CCOC(=O)Cn1c(=O)c(-c2cc(Br)ccc2N)nc2ccccc21,-,44,-,-,-
O=C(COC(=O)c1cncc(Br)c1)NC12CC3CC(CC(C3)C1)C2,.,.,.,.,20
